Compound activity deposited in PubChem BioAssay by Broad Institute.
Not all results are given here.
aSyn UTR act = Activators working through SNCA 5'UTR binding (MLPCN); activity score, % (tested at 7.5 µM), hits read low; 7.1% of 300,000 active; alpha-synuclein 5'UTR reporter, activators screen; in the data active means activity score below about -60%
The depositor's hits bear a star.

SMILES	aSyn UTR act
COc1ccc2c(c1)CCc1c(C(=O)N3CCCCCC3)noc1-2	-64*
S=C(N/N=C/c1ccc2c(c1)OCO2)NC1CC2CCC1C2 (stereo unspecified)	-128*
O=c1oc(/C=C/c2ccccc2)nc2sc3c(c12)CCC3	-212*
CNc1oc(-c2ccc(OCc3ccccc3)cc2)nc1C#N	-96*
CN(CC(=O)N1CCCCCC1)S(=O)(=O)c1ccccc1	-68*
COc1ccc(-c2cc3c(=O)n(CC(=O)NCCCN4CCC(Cc5ccccc5)CC4)ncn3n2)cc1	96
O=C(N/N=C/c1ccc[nH]1)c1ccc(COc2cccc3cccnc23)cc1	104
CCc1noc(C)c1C(=O)Nc1nc2ccc(F)cc2s1	-139*
CCOC(=O)Cc1ccc(NC(=O)c2ccc(C(C)(C)C)cc2)cc1	104
C1CCN=C(Nc2nc3c(s2)CCCC3)CC1	-139*
CC(=O)NNc1ncnc2c1cnn2-c1ccc(C)c(Cl)c1	-69*
N#C/C(=C1/CCCCCN1)c1nc2ccccc2s1	-73*
CCN1C(=O)/C(=C/c2nc3ccccc3c(=O)n2-c2ccc(C)cc2)c2ccccc21	-139*
CCCCn1cnc2c(cnn2-c2ccc(Cl)cc2)c1=O	-109*
O=C(CCc1ccccc1)Nc1nc2c(F)cc(F)cc2s1	-99*
CCC(=O)Nc1cccc(NC(=S)NC(=O)c2ccc(C)cc2)c1	-156*
Cc1ccc(N=Nc2c(O)ccc3n[nH]nc23)cc1	-196*
CN(C(=O)c1ccco1)c1nc(-c2ccc(Cl)cc2)cs1	-140*
O=C(N/N=C/c1ccc(C(F)(F)F)cc1)c1ccc(O)cc1	-85*
COc1ccccc1NC(=O)C(=O)N/N=C(\C)CC(=O)Nc1ccc(OCc2ccccc2)cc1	-62*
COc1ccc(/C=N\NC(=O)c2cccc(F)c2)cc1COc1ccccc1	88
Cn1c(C(=O)NCC2CCCO2)cc2oc3ccccc3c21 (stereo unspecified)	-188*
c1ccc(NCC2OCc3ccccc3CO2)cc1	-147*
COc1ccc(N2Nc3n[nH]c(N)c3N2)cc1	-73*
Nc1cnc(Nc2ccc(Br)cc2)nc1N	-106*
SMILES	aSyn UTR act
O=C(Nc1ccc(N2CCCC2)cc1)c1cccc(F)c1	-203*
COc1ccc(C(=O)NC(=O)Nc2ncccc2C)cc1	-139*
CCOCC(=O)Nc1cc(C(=O)Nc2cc(C)cc(C)c2)ccc1Cl	-66*
Cc1ccc(C(=O)/C=C/c2ccc(-c3ccc(C)cc3)o2)cc1	-73*
Fc1ccc(N2CCN(C3=Nc4cccc5cccc3c45)CC2)cc1	-173*
Cc1ccccc1C(=O)NNC(=O)c1ccc(Br)cc1	-96*
CCOc1ccc(NC(=O)C(C)Oc2ccccc2C(=O)Nc2ccc(C)c(Cl)c2)cc1 (stereo unspecified)	-126*
O=C(N1CCOCC1)N1CCN(c2nc(-c3ccccc3)cs2)CC1	-77*
O=C(NCCc1ccc(F)cc1)c1ccc2c(=O)n3c(nc2c1)CCC3	-71*
COC(=O)c1ccc(COn2nnc3ccccc32)cc1	-130*
Cn1ccc(C(=O)Oc2ccc(C(=O)Nc3ccc(F)cc3F)cc2)n1	-122*
Cc1ccc2nc(NC(=O)CSCC(=O)OCC(=O)c3ccc(Br)cc3)sc2c1	83
Cc1csc(NC(=O)CSc2nnc(-c3ccncc3)o2)n1	-99*
Cc1ccc(NC(=O)c2cn(-c3cccc(C)n3)cn2)cc1	-212*
C=C1C(=O)O[C@@H]2[C@H]1[C@@H](OC(=O)/C(C)=C/C)C/C(C)=C\C(=O)/C=C(\C)[C@@H]2O	-311*
O=C(CSc1ncc(-c2ccc(F)cc2)n1Cc1ccco1)Nc1ccc2c(c1)OCO2	-150*
COc1cc(NC(=O)c2cccc(Br)c2)nc(OC)n1	-105*
COc1ccccc1NC(=O)c1oc2ccc(C)cc2c1C	-203*
O=C(NNC(=S)Nc1ccccc1Cl)c1ccccc1	-98*
O=C(Nc1ccncc1)c1ccc(-c2ccccc2)cc1	-127*
O=C(Nc1ccc(S(=O)(=O)N2CCOCC2)cc1)c1cc([N+](=O)[O-])ccc1Cl	-67*
O=C(Nc1ccccc1OC(=O)c1ccc(Cl)cc1)c1ccc(Cl)cc1	-343*
Cc1cccc(N=C2NN=C(c3ccc4c(c3)OCCO4)CS2)c1	-140*
Cc1[nH]c(N=Nc2ccccc2)nc1N=Nc1ccccc1	63
CN1CCN(c2ccc(NC(=O)c3ccc([N+](=O)[O-])o3)cc2Cl)CC1	61
SMILES	aSyn UTR act
CCC1CCc2c(sc(NC(=O)c3ccoc3C)c2C(N)=O)C1 (stereo unspecified)	-89*
O=C(c1nn2c(C(F)(F)F)cc(-c3cccs3)nc2c1Br)N1CCCc2ccccc21	82
CCC(=O)NCCc1nc2cc(NC(=O)c3ccc(OC)cc3)ccc2n1C	-119*
Cc1ccc(NC(=O)Nc2cccs2)nc1	-168*
Cc1ccc(-c2nc(C(Cl)Cl)c3ccccc3n2)cc1	93
COc1cccc(NC(=O)Nc2cccc(C)n2)c1	-110*
CSc1nc(N)n2nc(-c3ccccc3)cc2n1	-119*
O=C(Nc1ccc(C(F)(F)F)cn1)Nc1cccs1	-76*
COCn1c(COc2ccc3ccccc3c2)nc2ccccc21	-92*
N#C/C(C(N)=O)=C1/CCc2ccccc2N1	-63*
COC(=O)c1sccc1-c1ccc(C(=O)Nc2cccnc2)o1	-76*
CCOc1ccc(NCC(=O)N/N=C/C=C/c2ccccc2)cc1	-84*
COc1ccc(NC(=O)c2cccc(Oc3ccccc3)c2)cn1	-109*
COc1ccc(C)cc1NC(=O)C1COc2ccccc2O1 (stereo unspecified)	-67*
Cc1c(NC(=S)NC(=O)Cc2ccccc2)cccc1C(=O)O	-79*
CC(C)CCn1c(SCc2ccc(Cl)cc2)nc2c1c(=O)[nH]c(=O)n2C	57
COc1cccc(NC(=S)N/N=C2\CC3CCC2(C)C3(C)C)c1 (stereo unspecified)	-78*
Cc1cccc(/C(N)=N/OC(=O)Cc2ccccc2)c1	-142*
Cc1cc(C(=O)CSc2nnc(-c3cccnc3)n2-c2ccccc2)c(C)n1CC1CCCO1 (stereo unspecified)	-78*
CC(C)(C)n1nc(-c2ccc(F)cc2)c2c(N)ncnc21	71
CC(=O)C(/C=N/c1cc(-c2ccc(C)cc2)nn1-c1ccccc1)=C(\C)O	-198*
N#Cc1cccc(NCC(=O)Nc2ccc3c(c2)OCCO3)c1	-69*
Cc1cc(C(=O)CSc2cccc[n+]2[O-])c(C)n1-c1ccccc1	57
Nc1ccc(NC(=O)c2cccc(C(=O)Nc3ccc(N)cc3Cl)c2)c(Cl)c1	-85*
Cc1ccsc1/C=N/NC(=O)Nc1ccccc1	-162*
Cc1ccc2c(c1)C1CN(C)CCC1N2C(=O)COc1ccc(N(C)C(=O)C(C)(C)C)cc1 (stereo unspecified)	-67*
Cc1ccc(CN2CCN(CC(=O)N/N=C/c3ccccc3F)CC2)cc1	-63*
Cc1ccc(OC(=O)c2cccc([N+](=O)[O-])c2)c(-n2nc3ccccc3n2)c1	-278*
O=C(NC1CCCC1)c1cc2ccccc2o1	-107*
O=C(NC(=S)Nc1ccc(Cl)cn1)C12CC3CC(CC(C3)C1)C2	-162*
